# According to PubChem BioAssay (EPA / NIEHS):
# “And” between values parts separate entries of the source, which are not always exact repeats. Equal entries are not always repeated. Where a structure was tested more than once in an assay, its records may differ in their call. The source made the active and inactive calls. How the source made its calls: active means hit-call score of the fitted dose curve at least 0.9, where 1 is the maximum; inactive means score below 0.9.
# Read-out: Matrix Metallopeptidase 1 (MMP1), MMP1 (gene 4312)
# Assay: BSK_hDFCGF_MMP1: BioMAP Diversity Plus: hDFCGF Assay for Matrix Metallopeptidase 1 (MMP1) Biomarker Activity (AID 2283064)
# Conditions: primary human foreskin fibroblasts; actives raise or lower the signal
# Experimental: BSK_hDFCGF is a cell-based, multiplexed-readout assay that uses foreskin fibroblast, a human skin primary cell, with measurements taken at 24 hours after chemical dosing in a 96-well plate.BSK_hDFCGF_MMP1 is an assay component measured in the BSK_hDFCGF assay. It measures MMP-1 antibody related to regulation of gene expression using ELISA technology.Data from the assay component BSK_hDFCGF_MMP1 was analyzed into 1 assay endpoint. This assay endpoint, BSK_hDFCGF_MMP1, was analyzed with bidirectional fitting relative to DMSO as the negative control and baseline of activity. Using a type of binding reporter, gain or loss-of-signal activity can be used to understand changes in the signaling as they relate to the gene MMP1. Furthermore, this assay endpoint can be referred to as a primary readout, because this assay has produced multiple assay endpoints where this one serves a signaling function. To generalize the intended target to other relatable targets, this assay endpoint is annotated to the protease intended target family, where the subfamily is matrix metalloproteinase.
# The levels of cell surface (or secreted, indicated by the prefix "s") biomarker endpoints were measured by ELISA. Overt cytotoxicity to cells in confluent adherent cultures (all systems other than the BT system) was assessed by measuring total protein levels using sulforhodamine B (SRB) staining in parallel cultures at the time of biomarker measurements, indicated as SRB endpoints. For proliferation assays for adherent cell types, individual cell types are cultured at sub-confluence and relative cell numbers quantified by SRB staining at time points optimized for each system (48 h: 3C and CASM3C systems; 72 h: BT and HDF3CGF systems; 96 h: SAg system). SRB was performed by staining cells with 0.1% SRB after fixation with 10% TCA and reading wells at 560 nm.Viability and proliferation of PBMC (T cells) was quantified by Alamar Blue reduction for the SAg and BT systems. For PBMC viability (referred to as PBMC Cytotoxicity within the assay endpoint names), cells were plated (75,000/well in a 96-well plate) and then chemical samples added for 1 h before addition of activators, SEB and TSST-1 (20 ng/mL final concentration each). Cells were incubated for 90 h. Then, Alamar Blue (20 uL/well) (Invitrogen, Cat DAL1100) was added for 6 h, and the plates were read with a fluorescence microplate reader at 546/580 nm (excitation/emission). For PBMC proliferation, cells were plated and activated as above but incubated for only 16 h prior to addition of Alamar Blue. Plates were read after 6 h.
Compound,outcome,AC50
C[C@]12CCC(=O)C=C1CC[C@@H]1[C@@H]2CC[C@@]2(C)[C@H]1CC[C@]2(C)O,inactive,
Clc1ccc(C(Cl)(Cl)Cl)cc1,inactive,
CCC(C)(c1ccc(O)cc1)c1ccc(O)cc1,inactive,
Cc1cccc(C)c1N,inactive,
Cc1ccccc1[N+](=O)[O-],inactive,
O=C(O)C(F)(F)C(F)(F)C(F)(F)C(F)(F)C(F)(F)F,inactive,
CCOC(=O)C(O)(c1ccc(Cl)cc1)c1ccc(Cl)cc1,inactive,
Oc1c(Cl)c(Cl)c(Cl)c(Cl)c1Cl,inactive,33.1 µM (active)
C[C@]12CCC(=O)C=C1CC[C@@H]1[C@@H]2CC[C@]2(C)C(=O)CC[C@@H]12,inactive,
Nc1ccc(-c2ccc(N)cc2)cc1,inactive,
O=C(O)C(F)(F)C(F)(F)C(F)(F)C(F)(F)C(F)(F)C(F)(F)C(F)(F)C(F)(F)C(F)(F)F,,33.3 µM (active) and 26.9 µM (active) and 40.3 µM (active)
CCOP(=S)(OCC)SCSC(C)(C)C,inactive,
CCOCCOC(C)=O,inactive,
Clc1ccc(C(c2ccccc2Cl)C(Cl)(Cl)Cl)cc1 (stereo not given),,9.47 µM (active)
Oc1ccc(Cl)cc1Cl,inactive,
COc1ccc(O)c(C(C)(C)C)c1,inactive,
ClC1=C(Cl)[C@]2(Cl)[C@@H]3[C@@H]4C[C@@H]([C@H]5O[C@@H]45)[C@@H]3[C@@]1(Cl)C2(Cl)Cl,inactive,
Cc1cc2c3c(c1)C(c1ccccc1)=N[C@@H](NC(=O)c1ccncc1)C(=O)N3CC2,,14 µM (active)
O=C(NC(=O)c1c(F)cccc1F)Nc1cc(Cl)c(OC(F)(F)C(F)F)c(Cl)c1,inactive,
CC(C)(c1ccccc1)c1ccc(O)cc1,,32.8 µM (active)

Compound,outcome,AC50
CCCN(CCC)N=O,inactive,
O=C(N[C@H]1CN2CCC1CC2)c1cc2ccoc2cn1,inactive,
CN(C)CCO,inactive,
Nn1cnnc1,inactive,
C1CC2OC2CC1C1CO1 (stereo not given),inactive,
Cc1ccc(O)c(C)c1,inactive,
Cc1cccc([N+](=O)[O-])c1,inactive,
O=NN(c1ccccc1)c1ccccc1,inactive,
CCSC(=O)N(CC)C1CCCCC1,inactive,
O=C(NC(=O)c1cc(F)c(F)cc1Cl)Nc1cc(F)ccc1N1CCC(C(=O)O)CC1,inactive,
CC(C)(O)C(=O)Nc1ccc([N+](=O)[O-])c(C(F)(F)F)c1,inactive,
N#Cc1ccc(N(CC(N)=O)CC(F)(F)F)cc1C(F)(F)F,inactive,
c1cc2ccc3cccc4ccc(c1)c2c34,inactive,
ClC1=C(Cl)[C@]2(Cl)[C@@H]3[C@H]4C[C@H]([C@@H]5O[C@H]45)[C@@H]3[C@@]1(Cl)C2(Cl)Cl,inactive,
CCCCCCOC(=O)c1ccccc1C(=O)OCCCCCC,inactive,
CCC(C)(CC)c1cc(NC(=O)c2c(OC)cccc2OC)on1,inactive,
C=CC(=O)NCNC(=O)C=C,inactive,
CO/C=C(/C(=O)OC)c1ccccc1COc1cccc(C(F)(F)F)n1,,6.92 µM (active)
CC#Cc1cc(C)nc(Nc2ccccc2)n1,inactive,
